Results from PubChem BioAssay (NCI).
The panel holds about 83,000 compounds, 20% with a hit somewhere; the sample as a whole holds those more often.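 Results are percent growth after 48 hours of single-concentration exposure. 100 means growth as in untreated cells, lower positive values show inhibition; negative values down to -100 show cell death.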 Unmarked numbers belong to inactive results. Active and inactive are the calls of the source. The calls were made as follows: active = growth percent below 10; inactive = the rest.

Key:
Assay in all cases: NCI-60 one-dose screen, 48 h (100 = growth as untreated, 0 = no growth, -100 = all killed)
Details in all cases: 10 µM unless noted
DU-145 prostate = system: DU-145 prostate
MALME-3M melanoma = system: MALME-3M melanoma
MDA-MB-231 breast = system: MDA-MB-231 breast
RXF 393 renal = system: RXF 393 renal
SF-268 CNS = system: SF-268 CNS
SF-295 CNS = system: SF-295 CNS
SF-539 CNS = system: SF-539 CNS
UACC-257 melanoma = system: UACC-257 melanoma
M14 melanoma = system: M14 melanoma
HCT-15 colon = system: HCT-15 colon
HT29 colon = system: HT29 colon
SNB-75 CNS = system: SNB-75 CNS
SNB-19 CNS = system: SNB-19 CNS
U251 CNS = system: U251 CNS
PC-3 prostate = system: PC-3 prostate
SK-MEL-5 melanoma = system: SK-MEL-5 melanoma
UACC-62 melanoma = system: UACC-62 melanoma
LOX IMVI melanoma = system: LOX IMVI melanoma
SK-MEL-28 melanoma = system: SK-MEL-28 melanoma

SMILES | growth (DU-145 prostate) | growth (MALME-3M melanoma) | growth (MDA-MB-231 breast) | growth (RXF 393 renal) | growth (SF-268 CNS) | growth (SF-295 CNS) | growth (SF-539 CNS) | growth (UACC-257 melanoma) | growth (M14 melanoma) | growth (HCT-15 colon) | growth (HT29 colon) | growth (SNB-75 CNS) | growth (SNB-19 CNS) | growth (U251 CNS) | growth (PC-3 prostate) | growth (SK-MEL-5 melanoma) | growth (UACC-62 melanoma) | growth (LOX IMVI melanoma) | growth (SK-MEL-28 melanoma)
O=c1c2c(c(=O)n1O)c1c3ccc[nH]c3nc1c1nc3[nH]cccc3c12 | 95.4% | 84.3% | 77.4% | 87% | 71.7% | 96% | 83.9% | 85.4% | 94% | 97% | 89.7% | 87% | 70.8% | 64.6% | 67.7% | 85.8% | 63% | 72.6% | 96.2%
COc1cc(-c2cc(-c3ccc(N(C)C)cc3)nc(N3CCOCC3)c2C#N)cc(OC)c1OC | 52.4% | 31.1% | 25.2% | -43.2% (active) | 36% | -20.9% (active) | 47.3% | 24.3% | -61.5% (active) | 44.1% | 12.1% | 25.3% | 45% | 24.2% | 44.4% | 3.48% (active) | -39% (active) | -58.6% (active) | 65.4%
CC(=O)[C@@H]1CC[C@]2(C(N)=O)CC[C@]3(C)[C@H](CC[C@@H]4[C@@]5(C)CCCNC(C)(C)[C@@H]5CC[C@]43C)[C@@H]12 | 91.6% | 90% | 106% | 69.5% | 80.2% | 86.6% | 90.1% | 94.4% | 77.5% | 70.7% | 3.98% (active) | 80.4% | 86.2% | 81.7% | 65.5% | 75.9% | 83.5% | 84.4% | 95.8%
COc1cc(C2=NN(C(C)=O)C(c3cc(OC)c(OC)c(OC)c3)C2)ccc1O (stereo not drawn) | -1.86% (active) | 49.4% | 4.4% (active) | -20.9% (active) | 36.2% | -55.6% (active) | -30.7% (active) | 60% | -28.3% (active) | 4.31% (active) | 8.21% (active) | 4.64% (active) | 34.9% | 7.85% (active) | 13.1% | 6.65% (active) | 15.3% | 34.7% | 68.2%
N#Cc1c(-c2ccccc2)nc2c(c(-c3ccccc3)nn2-c2ccccc2)c1-c1ccc(O)cc1 | 49.4% | 43.8% | 23.8% | -17.6% (active) | 55.5% | -43.1% (active) | 23.3% | 71.3% | 56.4% | 34.8% | 84.7% | 33.2% | 39.3% | 24.3% | 4.85% (active) | 59% | 61.5% | -48.3% (active) | 49.1%
CNCCOc1nc2c3cnccc3cc(-c3cc(OC)c(OC)c(OC)c3)c2c2ccncc12 | -13.7% (active) | -80.2% (active) | -9.1% (active) | -85.7% (active) | -9.41% (active) | -20.7% (active) | -59.5% (active) | -43.1% (active) | -67.8% (active) | -6.39% (active) | -39.9% (active) | -64.6% (active) | -8.3% (active) | -17.1% (active) | -13.4% (active) | -97.7% (active) | -62.1% (active) | -46.8% (active) | -71.6% (active)
Oc1ccc(C2c3ccccc3Oc3ccccc32)c2cccnc12 | 31.2% | 10.2% | 30.2% | 5.91% (active) | 20.2% | 13% | 10.4% | 3.42% (active) | -24.5% (active) | 30.3% | 21.7% | 27.2% | 26.7% | 10.8% | 34.2% | -58.8% (active) | 4.38% (active) | 5.35% (active) | 36%
